Measured values reported in PubChem BioAssay (NCI).
About 83,000 compounds went through this panel and 20% of them were active in at least one assay; those are over-represented in the sample as a whole.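 Assay: single dose, 48 h. Readout: percent growth (0 = no net growth; negative = cell death). Active: <10.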 The source made the active and inactive calls.

test system: SW-620 colon; assay: NCI-60 one-dose screen, 48 h (100 = growth as untreated, 0 = no growth, -100 = all killed); conditions: 10 µM unless noted

SMILES	growth
CC1(C)CC[C@]2(C(=O)O)CC[C@]3(C)C(=CCC4[C@@]5(C)C[C@@H](O)[C@@H]6OC(c7cccc(Br)c7)OC[C@@]6(C)C5CC[C@]43C)C2C1 (stereo partly drawn)	25% (inactive)
CCOC(=O)/C=C/c1cccc2c1C(=O)NC(C)(c1cc3cc(Br)ccc3oc1=O)N2 (stereo not drawn)	61.2% (inactive)
COc1cc(OC)c2c3nc4cc(C)c(C)cc4nc3n(CCN(C)C)c2c1	35.3% (inactive)
COc1ccc(N2N=C(c3ccc4c(c3)OCO4)CC2c2cccc(NC(=O)CCCNS(=O)(=O)c3ccc(F)cc3)c2)cc1 (stereo not drawn)	86.2% (inactive)
Cc1ccc(NC(=O)CN2CCN(c3ncnc4c3cnn4-c3ccccc3)CC2)cc1	99.9% (inactive)
CN(C)CCn1c2ccccc2c2nc3cc4ccccc4cc3nc21	-58.3% (active)
Cc1ccc(C2CC(c3ccc(S(=O)(=O)NCCNc4nc(Nc5ccc(F)cc5)nc(N(C)C)n4)cc3)=Nc3c(N)nc(N)nc3N2)cc1 (stereo not drawn)	54.1% (inactive)
O=c1onc(-c2cc3ccccc3nc2Cl)n1-c1cccc2ccccc12	29.7% (inactive)
CCCS(=O)(=O)N1CCCC(C(=O)Nc2nc3ccc(NC(=O)c4ccc(F)c(OC)c4F)cc3s2)C1 (stereo not drawn)	81.6% (inactive)
CN(C)c1nc(NCCNS(=O)(=O)c2ccc(C(=O)/C=C/c3ccc(F)cc3)cc2)nc(Nc2ccc(F)cc2)n1	-95.3% (active)
O=C(CCN1C(=O)/C(=C/c2ccc(F)cc2)SC1=S)N1CCOCC1	61.9% (inactive)
O=c1[nH]c2ccccc2cc1CSc1nccc(-c2ccc3ccccc3c2)n1	51.2% (inactive)
CC(=O)Nc1ccc(-n2cnc3ccc(-c4ccc(O)cc4)cc32)cc1	39.2% (inactive)
CC(C)Sc1nc(NCCc2c[nH]c3ccccc23)c(C#N)c(-c2ccc(F)cc2)n1	6.5% (active)
CC(=O)c1c(N)c(C#N)cn1-c1ccc(Cl)cc1Cl	102% (inactive)
C#CCOc1ccc(/C=N/Nc2nc(-c3ccc(Cl)cc3)cs2)cc1OC	82.2% (inactive)
C/C(=N\N=C1/C(=O)Nc2ccc(Cl)cc21)c1ccc2c(c1)Nc1ccccc1S2	-27.8% (active)
CC12CC[C@@H]3[C@]4(C)COC(c5c(F)cccc5F)O[C@@H]4CC[C@@]3(C)[C@@H]1CC(C1=CCOC1=O)O2 (stereo partly drawn)	100% (inactive)
NC(=S)Nc1cccc(NC(N)=S)c1	107% (inactive)

SMILES	growth
Cc1ccc([C@H]2C(C(=O)c3ccc(Cl)cc3)C3(N[C@@H]2c2ccccc2)C(=O)Nc2ccc(Br)cc23)cc1 (stereo partly drawn)	70.6% (inactive)
CC(=O)OC[C@@]1(C)C2CC[C@]3(C)C(CC=C4C5CC(C)(C)CC[C@]5(C(=O)Nc5cccc(C)c5)CC[C@]43C)[C@@]2(C)C[C@@H](OC(C)=O)[C@@H]1OC(C)=O (stereo partly drawn)	40.5% (inactive)
CCCSc1nc(NCCc2c[nH]c3ccccc23)c(C#N)c(-c2ccc(F)cc2)n1	55.7% (inactive)
Clc1ccc(-c2ccc(OCCCN3CCN(c4ccncc4)CC3)cc2)cc1	-8.83% (active)
COc1ccc(C2(SCCNCc3cc(N(C)C)ccn3)c3ccccc3C=Cc3ccccc32)cc1	4.94% (active)
COc1ccc(C2=NN(C(C)=O)C(c3ccc(OCc4ccc(Cl)cc4)c(OC)c3)C2)cc1OC (stereo not drawn)	61.2% (inactive)
CCN(CC)c1ccc(/C=N/Nc2nc(-c3ccc(C)cc3)cs2)c(O)c1	99.1% (inactive)
COc1ccc2[nH]cc(-c3nnc(N)nc3-c3cn(C)c4ncc(Br)cc34)c2c1	87.9% (inactive)
N/C(=N\c1nc2ccccc2s1)NC(=O)Nc1ccc(Cl)cc1Cl	-67.9% (active)
O=C(COc1ccc(NC(=O)Nc2ccc(Cl)c(Cl)c2)cc1)N=Nc1c(O)[nH]c2ccc(Cl)cc12	-46.9% (active)
CC(=O)Nc1ccc(-n2cnc3cc(-c4ccc(O)cc4)ccc32)cc1C(F)(F)F	22.3% (inactive)
COc1ccc2c(c1)C(=N/N=C(\C)c1ccc(OC)c(S(N)(=O)=O)c1)C(=O)N2	93.9% (inactive)
Cc1ccc2c(c1)nc(-c1ccccc1)n2CC(=O)N=Nc1c(O)[nH]c2ccc(Br)cc12	2.54% (active)
C=CC(=O)Nc1ccc(C)c(Oc2ccc(Cl)cc2)c1	43.8% (inactive)
COc1cc2oc(-c3cccc(C(=O)Nc4cccc([N+](=O)[O-])c4)c3)cc(=O)c2c(OC)c1OC	83.1% (inactive)
COc1ccc2oc3c4[nH]c5ccccc5c4c4c(c3c2c1)C(=O)N(C(=O)OC(C)(C)C)C4=O	6.81% (active)
CC(=O)OC[C@@]1(C)C2CC[C@]3(C)C(CC=C4C5CC(C)(C)CC[C@]5(C(=O)Nc5ccc(F)cc5)CC[C@]43C)[C@@]2(C)C[C@@H](OC(C)=O)[C@@H]1OC(C)=O (stereo partly drawn)	36.8% (inactive)
CC1(C)CC[C@]2(C(=O)O)CC[C@]3(C)C(=CCC4[C@@]5(C)C[C@@H](O)[C@@H]6OC(c7ccccc7Br)OC[C@@]6(C)C5CC[C@]43C)C2C1 (stereo partly drawn)	19.5% (inactive)
Nc1nc(C(F)(F)F)cs1	104% (inactive)
